Screening data from PubChem BioAssay.
Shown are actives, neighbours in structure and some others; about 3.5% of the full set was active somewhere.
Myeloid diff 2: compounds promoting myeloid differentiation; actives 1% (n = 360,000); ER-HoxA9 myeloid progenitors, lysozyme-GFP differentiation, flow cytometry; calls only at 10 µM; AID 624256;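 active = normalized GFP-positive differentiation at or above the plate's own cutoff, the solvent-only control mean plus 3 SD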;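 note: cells exposed to compound for four days before flow analysis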
M1 PAM: positive allosteric modulators of human M1 muscarinic receptor | P11229 | CHO-K1 hM1, Fluo-8 calcium fluorescence, ACh EC20; 0% = ACh EC20, 100% = maximal ACh | activation, % at 3 µM | actives 0.088% (n = 360,000); in the data active = activation above about 19%, passing the limit was not always enough
ATG4B inh: blocks human ATG4B protease cleavage of LC3 substrate. inhibition, % at 8.33 µM. actives 0.51% (n = 340,000). AID 504462. ATG4B cleavage of LC3-PLA2, NBD-HPC fluorescence, 1 h; in the data active = inhibition above about 40%
Target sequence (Q9Y4P1 whole entry, looked up): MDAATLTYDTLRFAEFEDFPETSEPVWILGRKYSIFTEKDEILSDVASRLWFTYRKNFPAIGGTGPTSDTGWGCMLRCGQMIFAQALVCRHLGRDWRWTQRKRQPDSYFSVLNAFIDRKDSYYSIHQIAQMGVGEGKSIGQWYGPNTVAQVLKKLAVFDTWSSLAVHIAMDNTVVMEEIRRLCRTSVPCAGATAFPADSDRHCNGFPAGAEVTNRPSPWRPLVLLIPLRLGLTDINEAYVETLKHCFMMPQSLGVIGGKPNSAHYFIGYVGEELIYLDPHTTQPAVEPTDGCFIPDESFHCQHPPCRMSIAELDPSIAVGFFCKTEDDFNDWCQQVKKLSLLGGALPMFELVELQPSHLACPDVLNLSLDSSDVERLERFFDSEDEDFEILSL
SKN-1 inh: blocks SKN-1 activity in C. elegans | C. elegans VP596 Pgst-4::GFP/RFP ratio, acrylamide-induced, 24 h | actives 0.49% (n = 360,000) | inhibition, % at 21.8 µM | AID 624304;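 active = interference check ratio from 0.5 to 1.5 plus GFP to RFP signal ratio inhibition reaching or exceeding a fixed threshold, cut at about 30% in these data, passing the limit was not always enough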
M1 ag: activates human CHRM1 receptor; CHO-K1 hM1, Fluo-8 calcium fluorescence, agonist mode; 0% DMSO, 100% acetylcholine EC100; activation, % at 3 µM; actives 0.33% (n = 360,000); AID 588814;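 active = activation above the run's mean compound activation plus 3 SD, cut at about 16% in these data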;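 note: peak over basal fluorescence ratio within a 140 s kinetic read after compound addition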
M1 antag: human CHRM1 antagonism. CHO-K1 hM1, Fluo-8 calcium fluorescence, ACh EC80 antagonist. actives 1.3% (n = 360,000). inhibition, % at 3 µM. P11229. AID 588852;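 active = percent inhibition above its own plate's cutoff, namely the mean of that plate's compound wells plus 3 SD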;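 note: peak over basal fluorescence ratio during 140 s after agonist addition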
A number is an active result; ! = repeats disagree.

CC(C)[C@H](NC(=O)OC(C)(C)C)c1cc(C(=O)N(C)CCN(C)C)c(N)s1 was read as Myeloid diff 2 inactive and SKN-1 inh inactive.
`Cc1ccc(Nc2cc(C)nc3nnnn23)cc1` gave Myeloid diff 2 inactive, M1 PAM inactive, ATG4B inh inactive, SKN-1 inh inactive, M1 ag inactive and M1 antag inactive.
Nc1nc(-c2ccc(Cl)cc2)cc(C(F)(F)F)n1 was read as Myeloid diff 2 inactive, M1 PAM inactive, ATG4B inh inactive, SKN-1 inh inactive, M1 ag inactive and M1 antag inactive.
For COc1ccc(C2=NN(C(=O)COC(=O)c3ccc(NC(=O)CC#N)cc3)C(c3ccco3)C2)cc1 (stereo not given) the results were Myeloid diff 2 active, M1 PAM inactive, ATG4B inh inactive, SKN-1 inh inactive, M1 ag inactive and M1 antag inactive.
O=C(NC(=S)NNC(=O)c1cccs1)c1ccccc1 was read as Myeloid diff 2 inactive, M1 PAM inactive, ATG4B inh inactive, SKN-1 inh inactive, M1 ag inactive and M1 antag inactive.
C/C(=N\NC(=O)c1ccc(CSc2cccc3cccnc23)cc1)C1CCCCC1 was read as Myeloid diff 2 active, M1 PAM inactive, ATG4B inh inactive, SKN-1 inh inactive, M1 ag 52 and M1 antag inactive.
Screening Cc1ccccc1S(=O)(=O)Cc1ccc(C(=O)NCCN(C)Cc2ccccc2)o1 returned Myeloid diff 2 active, M1 PAM inactive, ATG4B inh inactive, SKN-1 inh inactive, M1 ag inactive and M1 antag inactive.
O=C(CN1CCSC1=O)N1CCN(S(=O)(=O)c2ccc(F)cc2)CC1 was read as Myeloid diff 2 inactive, M1 PAM inactive, ATG4B inh inactive, SKN-1 inh inactive, M1 ag inactive and M1 antag inactive.
Screening Cc1cc(C)n(CC(=O)N2c3ccccc3Sc3ccc(C(F)(F)F)cc32)n1 returned Myeloid diff 2 inactive, M1 PAM inactive, ATG4B inh inactive, SKN-1 inh inactive, M1 ag inactive and M1 antag 62.
For O=C1CCCN1CCCNCC(O)c1ccccc1 (stereo not given) the results were Myeloid diff 2 inactive, M1 PAM inactive, ATG4B inh inactive, SKN-1 inh inactive, M1 ag inactive and M1 antag inactive.
Screening O=C(CN1CCc2cc3c(cc2C1)OCCCO3)Nc1ccc(S(=O)(=O)N2CCCC2)cc1 returned Myeloid diff 2 inactive, M1 PAM inactive, ATG4B inh inactive, SKN-1 inh inactive, M1 ag inactive and M1 antag 50.3.
Screening CC(C)Sc1nc(N)nc(-c2cccs2)c1C#N returned Myeloid diff 2 inactive, M1 PAM inactive, ATG4B inh inactive, SKN-1 inh 39.6, M1 ag inactive and M1 antag inactive.
`O=C1NC(=O)/C(=C/c2ccc(-c3cccc([N+](=O)[O-])c3)o2)S1` gave Myeloid diff 2 inactive, M1 PAM inactive, ATG4B inh inactive, SKN-1 inh inactive, M1 ag inactive and M1 antag inactive.
Screening CCCCN(C(=O)c1ccc(Cl)cc1)C1CC2CCC(C1)N2C (stereo not given) returned Myeloid diff 2 inactive, M1 PAM inactive, ATG4B inh inactive, SKN-1 inh inactive, M1 ag inactive and M1 antag 28.
COc1cc(/C=C/C(=O)c2ccc3c(c2)OCO3)cc(Cl)c1O was read as Myeloid diff 2 inactive, M1 PAM inactive, ATG4B inh inactive, SKN-1 inh inactive, M1 ag 47 and M1 antag 35.
For COc1ccc(S(=O)(=O)Nc2cccc(F)c2)cc1C the results were Myeloid diff 2 inactive, M1 PAM inactive, ATG4B inh inactive, SKN-1 inh inactive, M1 ag inactive and M1 antag inactive.
`O=Cc1ccc(Oc2ncccn2)cc1` gave Myeloid diff 2 inactive, M1 PAM inactive, ATG4B inh inactive, SKN-1 inh inactive, M1 ag inactive and M1 antag inactive.
Nn1c(SCC(=O)Nc2ccc3c(c2)OCCO3)nnc(CCC(=O)O)c1=O was read as Myeloid diff 2 inactive, M1 PAM inactive, ATG4B inh inactive, SKN-1 inh inactive, M1 ag inactive and M1 antag inactive.
